Results: the supplement of paper PMC6555819

How the values were obtained:
Assay in all cases: PBM binding z-score (relative to random genomic background probes); higher = stronger binding; sequences stand for … in GC…GCGATTGACAGCGTAGAATGAAGG
[1] = system: RARb homodimer (NR concentration 270 nM)
In short: (§1)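 The probes on custom Agilent 4×180K protein-binding microarrays were double-stranded, with 34-nt variable regions bearing direct-repeat seeds, single-nucleotide variants, half-site ablations and random human genomic background sequences. Incubation lasted 1 h with ligand-free nuclear receptor dimers in PBS pH 7.4, 2% milk, 0.02% Triton X-100, 1 mM DTT, 0.2 mg/mL BSA and 0.4 mg/ml salmon testes DNA. Antibodies against each partner (one per run) detected bound dimers, and fluorescence scans were regression-normalized. Binding z-scores take the random background probes as reference.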

[2] = system: RARg:RXRa (NR concentration 270 nM, RXRa partner concentration 90 nM)
In short: as §1

[3] = system: RARg homodimer (NR concentration 270 nM)
In short: as §1

[4] = system: RXRa DBDmut IVT, anti-RXR (DBD mutation: RXRa K156A/R161A, NR concentration 90 nM)
In short: as §1

[5] = system: RXRa homodimer (NR concentration 180 nM)
In short: as §1

[6] = system: THRa:RXRa (NR concentration 90 nM, RXRa partner concentration 90 nM)
In short: as §1

[7] = system: THRa homodimer (NR concentration 90 nM)
In short: as §1

[8] = system: VDR homodimer (NR concentration 270 nM)
In short: as §1

| Sequence | PBM binding z-score [1] | PBM binding z-score [2] | PBM binding z-score [3] | PBM binding z-score [4] | PBM binding z-score [5] | PBM binding z-score [6] | PBM binding z-score [7] | PBM binding z-score [8] |
| --- | --- | --- | --- | --- | --- | --- | --- | --- |
| GCTACAGGGTCAGCTAGAGGCCAGAGTATGGAAA | 3.3 | 6.74 | 5.02 | 1.48 | 4.32 | 3.23 | 0.349 | 0.386 |
| AGTCAAAGTTCATCTAGATAACGTAAGATATGCT | 3.87 | 5.31 | 5.67 | 4.57 | 4.56 | 1.99 | -0.582 | 4.4 |
| CTCGAAAGGTCTGTTGAGGTGAGTATACGGATAA | 0.88 | 0.827 | 1.16 | -0.237 | 0.536 | 4.3 | 1.12 | -0.104 |
| TTACCAAGGGGAAAGGTCGTTGATGCACGCCTTG | 1.72 | 1.92 | 0.864 | 0.0883 | 2.86 | 1.4 | -0.14 | 1.52 |
| CGAACTAGGTCATAGACAGGACAGTGAATAGTAA | 2.43 | 4.2 | 4.11 | 1.6 | 3.32 | 2.62 | 0.586 | 0.676 |
| TTACCGAGGTGAAGGTCGTTGATCCCTCTGTAGA | 1.72 | 1.58 | 1.02 | -0.12 | 2 | 2.66 | 1.16 | 0.99 |
| TCATATAGGTAAAAGGTGAAAGTGGGTGTGGTAA | 2.35 | 2.16 | 1.01 | 1.87 | 3.15 | 2.07 | 1.12 | 0.877 |
| CAAACTAGGTCAATGTCAAAGTCGGTTTGTGCCA | 3.06 | 3.43 | 4.16 | 1.94 | 2.36 | 2.56 | 0.861 | 1.28 |
| CAAACTAGCTCACAGAGGTCAAAGTCCGTGCGTA | 4.34 | 5.3 | 4.81 | 1.5 | 6.31 | 3.53 | 1.27 | 3.71 |
| TGAATGAGGTTAAAGAGCAGGGAACGTGGCGTCG | 0.754 | 2.13 | 1.34 | 1.01 | 3.19 | 2.39 | 0.467 | 0.665 |
| CCTTACGGGTCAAGGTTATAGCACGGGTGGTACG | 3.41 | 5 | 5.02 | 0.875 | 5.55 | 3.02 | 0.771 | 1.46 |
| CCTCCAAGGTCAATGCTAGGTCAGTGAAAGCATT | 5.1 | 7.37 | 6.33 | 3.35 | 4.78 | 4.47 | 2.91 | 2.71 |
| CAAACTAGGTGACCGGAAGGTCAAAGTCCGCATG | 4.4 | 5.38 | 3.94 | 0.562 | 3.89 | 3.57 | 1.86 | 2.49 |
| TGAATGAGGTTATATGATCAGGGAACGTTGCAAA | 0.492 | 1.64 | 0.971 | 1.26 | 2.06 | 1.98 | 0.364 | 0.855 |
| AGAATGAGGTTACCAAAGATCAGGGCAACGCTTG | 1.97 | 2.24 | 1.97 | 1.14 | 2.77 | 3.16 | 1.2 | 0.728 |
| ATCTCTAGCTAACCAAGTTCAGTGAATGCCGAAC | 1.01 | 0.314 | 0.399 | 0.573 | 0.0234 | 0.509 | 0.214 | 2.29 |
| ACTATTTGGTCAGCTGAGGTCACACACAATTCGG | 4.69 | 4.24 | 4.48 | 2.02 | 4.4 | 5.09 | 5.11 | 3.67 |
| TAGCCTAGGTCAGATCGGGCCAGTTTACGCTATA | 1.83 | 2.54 | 3.36 | -0.346 | 1.21 | 3.76 | 0.0282 | -0.339 |
| TCTGCTAGGTCAGCGATGGTCAGCTAATCTGCTA | 2.71 | 2.89 | 3.88 | 0.156 | 1.25 | 2.4 | -0.062 | -0.739 |
| ACCGACAGGTGATGAAGGTAACTCAGGCTATCAT | 0.0533 | 0.16 | 0.23 | -0.271 | 0.299 | 0.649 | -0.149 | -0.217 |
| TCTAGTTGGTCAGAGGTCACACACTCGAAATGCG | 4.5 | 6.07 | 5.24 | 1.92 | 6.47 | 3.99 | 2.52 | 3.35 |
| CGTCCAAGGTCAAAGGTGAGTGAAGAGATGACGG | 4.48 | 6.91 | 6.63 | 3.77 | 8.39 | 4.4 | 2.28 | 2.92 |
| TCTTTTAGATCAAAGGTTAAGAAAGCCGAAGCCT | 1.42 | 1.81 | 1.01 | 1.32 | 2.81 | 1.33 | -0.158 | -0.294 |
| AGAACGAGGGCACGCTGAGTCGATAGCAGAGTAG | 1.02 | 1.92 | 2.12 | 1.87 | 1.29 | 1.72 | -0.22 | 0.912 |
| CCTGGCAGGCCAATCTGGGTCACTCAAGGCTTGA | 2.28 | 1.11 | 1.5 | -0.376 | 0.545 | 3.8 | 0.481 | -0.15 |
| ATATGTAGGTTAAGGGTCATTCAAGTTGGTTCGC | 4.23 | 4.98 | 4.09 | 1.9 | 6.39 | 4.2 | 1.78 | 3.88 |
| CAAACTAGGTCACGGAAGGTCAAAGTCGAATGAC | 5.47 | 7.13 | 7.4 | 2.45 | 7.3 | 5.24 | 2.79 | 3.53 |
| ATATGTACGTTACATCCGGGTCATTCAGGCTATG | 2.41 | 1.61 | 1.24 | 1.2 | 2.07 | 3.14 | 2.93 | 2.95 |
